According to PubChem BioAssay (EPA / NIEHS):
Where “and” joins values, the source holds several entries; their conditions need not be identical. Equal entries are not always repeated. Inconclusive results are not listed. Calls of active or inactive are those of the source. Rule for the calls, unless noted: active = hit-call score of the fitted dose curve at least 0.9, where 1 is the maximum; inactive = score below 0.9.

Legend:
TTR (gene 7276) = experiment: CCTE_GLTED_hTTR_0.125uM: CCTE's human Transthyretin (hTTR) Inhibition Assay, with 0.125uM TTR, Great Lakes Toxicology and Ecology Division (GLTED) Lab (AID 2284431);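 note: hits lower the fluorescence signal relative to DMSO baseline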
How it was run: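 TTR 0.125uM + test chemical, 2 h; ANSA probe displacement; ex 380/em 475 fluorescence; signal loss vs DMSO control.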

[1] = CCTE_Padilla_ZF_Score.Any: CCTE's 144 Hour Post-fertilization zebrafish Assay Score for Any Mortality or Malformation, Padilla Lab (AID 2284416)
How it was run: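 Wild-type zebrafish embryos with chorions, one per well in 10% Hanks' from 6–8 hpf, dosed in sealed plates at 26 C, 14:10 h light:dark; rinsed at 5 dpf; blinded scoring at 6 dpf for death or malformation, versus DMSO.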

[2] = test system: Brachyury (BRA) Protein Expression, TBXT (gene 6862); experiment: CCTE_Deisenroth_DEVTOX-GLR_Endo_BRA: CCTE's DevTox GLR-Endo Assay Evaluation of Brachyury (BRA) Protein Expression, Deisenroth Lab (AID 2284417)
How it was run: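 Percent BRA+ (mesoderm) RUES2-GLR cells after 48 h differentiation with two exposures, 1 nM - 200 uM; 0.2% DMSO control subtracted.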

[3] = CCTE_Deisenroth_DEVTOX-GLR_Endo_CellCount: Viability Assessment in CCTE's DevTox GLR-Endo Assay, Deisenroth Lab (AID 2284420)
How it was run: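 Nuclei counted by fluorescence microscopy as a surrogate for cell number, expressed as percent change relative to 0.2% DMSO control. Human RUES2-GLR cells, 48 h differentiation, dosed twice; 1 nM - 200 uM series.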

[4] = test system: SRY-box transcription factor 17 (SOX17) Protein Expression, Deisenroth Lab, SOX17 (gene 64321); experiment: CCTE_Deisenroth_DEVTOX-GLR_Pluri_SOX17: CCTE's DevTox GLR-Pluri Assay Evaluation of SRY-box transcription factor 17 (SOX17) Protein Expression, Deisenroth Lab (AID 2284427; active = hit-call score of the fitted dose curve at least 0.9, where 1 is the maximum)
How it was run: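 Readout: percent SOX17+ cells (SOX17+ count/cell count) by high-content imaging of an inducible fluorescent reporter, corrected for 0.2% DMSO solvent control. RUES2-GLR cells, 48 h differentiation, dosed twice at 24 h intervals, 1 nM - 200 uM.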

[5] = test system: SRY-box transcription factor 2 (SOX2) Protein Expression, Deisenroth Lab, SOX2 (gene 6657); experiment: CCTE_Deisenroth_DEVTOX-GLR_Pluri_SOX2: CCTE's DevTox GLR-Pluri Assay Evaluation of SRY-box transcription factor 2 (SOX2) Protein Expression, Deisenroth Lab (AID 2284428)
How it was run: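 RUES2-GLR (human pluripotent), 48 h post-dosing, 2 exposures q24h, 1 nM–200 uM 10-pt. Fixed, nuclear dye, high-content imaging 5 fields/well. Endpoint: % SOX2+ cells (SOX2+/total count) vs 0.2% DMSO; n≥4.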

[6] = test system: Brachyury (BRA) Protein Expression, Deisenroth Lab, TBXT (gene 6862); experiment: CCTE_Deisenroth_DEVTOX-GLR_Pluri_BRA: CCTE's DevTox GLR-Pluri Assay Evaluation of Brachyury (BRA) Protein Expression, Deisenroth Lab (AID 2284429; active = hit-call score of the fitted dose curve at least 0.9, where 1 is the maximum)
How it was run: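 RUES2-GLR human pluripotent cells differentiated 48 hours with two chemical exposures 24 hours apart, 10-point series 1 nM–200 uM. Fixed, nuclear-stained, imaged; endpoint is percent BRA+ cells minus 0.2% DMSO control.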

[7] = CCTE_Deisenroth_DEVTOX-GLR_Pluri_CellCount: Viability Assessment in CCTE's DevTox GLR-Pluri Assay Evaluation of Total Cell Counts, Deisenroth Lab (AID 2284430)
How it was run: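 RUES2-GLR human pluripotent cells, seeded 24 h, then differentiated 48 h with two chemical exposures 24 h apart; 10-point series 1 nM - 200 uM. Fixed, nuclear-stained, imaged (5 fields/well); nuclei count as % change vs 0.2% DMSO.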

O=NN(c1ccccc1)c1ccccc1
AC50 (TTR (gene 7276)): 14.2 µM (active)

O=C(O)C(F)(F)C(F)(F)C(F)(F)C(F)(F)C(F)(F)C(F)(F)C(F)(F)C(F)(F)F
AC50 [1]: 29.1 µM (active)
AC50 (TTR (gene 7276)): 0.21 µM (active)

NS(=O)(=O)C(F)(F)C(F)(F)C(F)(F)C(F)(F)C(F)(F)C(F)(F)C(F)(F)C(F)(F)F
AC50 [1]: 0.747 µM (active)
AC50 (TTR (gene 7276)): 0.683 µM (active)

CC(C)(c1ccccc1)c1ccc(O)cc1
AC50 (TTR (gene 7276)): 0.888 µM (active)

Clc1ccc(C(Cl)(Cl)Cl)cc1
AC50 (TTR (gene 7276)): 1.04 µM (active)

Oc1ccc(C(c2ccc(O)cc2)(C(F)(F)F)C(F)(F)F)cc1
AC50 (TTR (gene 7276)): 2.53 µM (active)

O=C(O)C(F)(F)C(F)(F)C(F)(F)C(F)(F)C(F)(F)C(F)(F)C(F)(F)C(F)(F)C(F)(F)F
AC50 [1]: 10.7 µM (active)
AC50 (TTR (gene 7276)): 0.646 µM (active)

CCCCCCCCCc1ccc(O)cc1
AC50 (TTR (gene 7276)): 3.03 µM (active)

Cc1cc(-c2ccc(N)c(C)c2)ccc1N
AC50 (TTR (gene 7276)): 92.7 nM (active) and 178 nM (active)

CCC(C)c1cc([N+](=O)[O-])cc([N+](=O)[O-])c1O (centres undefined)
AC50 (TTR (gene 7276)): 0.0883 µM (active)

CCC(C)(c1ccc(O)cc1)c1ccc(O)cc1
AC50 (TTR (gene 7276)): 9.26 µM (active)

O=S(=O)(O)C(F)(F)C(F)(F)C(F)(F)C(F)(F)C(F)(F)C(F)(F)F
AC50 [1]: 36.4 µM (active) and 34.4 µM (active)
AC50 (TTR (gene 7276)): 0.0856 µM (active)

O=C(O)C(F)(F)C(F)(F)C(F)(F)C(F)(F)C(F)(F)F
outcome [1]: inactive
AC50 (TTR (gene 7276)): 1.92 µM (active)

O=S(=O)(O)C(F)(F)C(F)(F)C(F)(F)C(F)(F)F
outcome [1]: inactive
AC50 (TTR (gene 7276)): 2.08 µM (active)

CC(c1ccc(O)cc1)(c1ccc(O)cc1)c1ccc(O)cc1
AC50 (TTR (gene 7276)): 1.48 µM (active)

CC1=C2C[C@H]3[C@@H](CC=C4C[C@@H](O)CC[C@@]43C)[C@@H]2CC[C@]12O[C@@H]1C[C@H](C)CN[C@H]1[C@H]2C
outcome [2]: inactive
outcome [3]: inactive
outcome [4]: inactive
outcome [5]: inactive
outcome [6]: inactive
outcome [7]: inactive

Cc1cc(O)ccc1Cl
AC50 (TTR (gene 7276)): 20.5 µM (active)

C=CC(N)=O
outcome [2]: inactive
outcome [3]: inactive
outcome [4]: inactive
outcome [5]: inactive
outcome [6]: inactive
outcome [7]: inactive
